From PubChem BioAssay
Activity calls are given as the source filed them.

Experiments:
[1] = compounds binding Alexa647 anti-His antibody – biochemical, small-molecule microarray, 635 nm fluorescence, artefact control for SMM control protein annotation, primary screen (AID 1128); settings: higher = more signal;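 note: score merges feature fluorescence with signal-to-noise for each printed compound spot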
[2] = test system: Human papillomavirus type 1a E7 protein (residues 1-88); experiment: HPV1a E7 small-molecule binders, primary screen, biochemical, small-molecule microarray, residues 1-88, 635 nm (AID 1129); settings: small-molecule microarray binding, fluorescence 635 nm; higher = more signal
[3] = target: Focal adhesion kinase 1 (Homo sapiens) (UniProt Q05397); experiment: PTK2 protein binding on printed compound slides – biochemical, small-molecule microarray, 635/667 nm fluorescence, BSA, DTT, primary screen (AID 1130); settings: 635 nm fluorescence, higher = more signal;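 note: composite of spot emission at 667 nm and signal to noise over triplicate slides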
Chain of Focal adhesion kinase 1 (Homo sapiens) (Q05397 whole entry, looked up): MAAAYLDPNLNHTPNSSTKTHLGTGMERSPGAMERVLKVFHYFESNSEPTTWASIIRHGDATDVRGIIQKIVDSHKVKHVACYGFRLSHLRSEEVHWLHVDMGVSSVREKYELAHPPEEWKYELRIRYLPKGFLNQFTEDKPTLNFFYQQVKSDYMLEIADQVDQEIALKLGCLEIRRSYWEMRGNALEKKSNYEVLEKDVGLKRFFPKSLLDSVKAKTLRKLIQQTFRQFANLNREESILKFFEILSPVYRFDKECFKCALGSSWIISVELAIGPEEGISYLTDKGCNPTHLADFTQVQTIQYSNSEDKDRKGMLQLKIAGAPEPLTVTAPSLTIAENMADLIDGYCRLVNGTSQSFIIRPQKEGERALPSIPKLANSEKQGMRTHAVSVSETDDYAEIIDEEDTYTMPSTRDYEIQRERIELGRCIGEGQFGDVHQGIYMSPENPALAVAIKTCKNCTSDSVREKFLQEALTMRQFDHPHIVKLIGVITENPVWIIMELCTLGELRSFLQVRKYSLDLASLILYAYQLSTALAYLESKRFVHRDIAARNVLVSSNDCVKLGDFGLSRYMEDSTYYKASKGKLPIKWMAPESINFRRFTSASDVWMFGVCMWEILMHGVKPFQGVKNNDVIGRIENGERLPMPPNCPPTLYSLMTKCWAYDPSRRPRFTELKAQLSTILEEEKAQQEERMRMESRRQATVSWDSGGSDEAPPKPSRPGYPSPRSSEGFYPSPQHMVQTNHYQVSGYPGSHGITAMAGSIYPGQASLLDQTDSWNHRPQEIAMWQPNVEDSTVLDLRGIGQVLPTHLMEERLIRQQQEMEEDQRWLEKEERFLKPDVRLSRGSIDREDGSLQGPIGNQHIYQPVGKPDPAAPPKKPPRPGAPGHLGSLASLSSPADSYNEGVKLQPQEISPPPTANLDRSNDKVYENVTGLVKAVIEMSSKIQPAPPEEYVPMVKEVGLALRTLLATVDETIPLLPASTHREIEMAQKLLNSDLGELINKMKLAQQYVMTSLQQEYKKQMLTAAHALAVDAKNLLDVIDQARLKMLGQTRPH

[4] = test system: Fibrinogen (Alexa647-labelled); experiment: Alexa647-fibrinogen binding to printed small molecules – biochemical, small-molecule microarray, 635/667 nm fluorescence, artefact control for SMM control-protein annotation, profiling panel (AID 1131); settings: fibrinogen-A647 binding fluorescence, higher = more signal;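 note: z-score merges 667 nm fluorescence with per-spot signal-to-noise over triplicate slides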
[5] = target: Follistatin (Homo sapiens) (UniProt P19883); experiment: FST protein binding to printed compounds – biochemical, small-molecule microarray, 635/667 nm fluorescence, primary screen (AID 1132); settings: 635 nm fluorescence, higher = more signal
Chain of Follistatin (Homo sapiens) (P19883 whole entry, looked up): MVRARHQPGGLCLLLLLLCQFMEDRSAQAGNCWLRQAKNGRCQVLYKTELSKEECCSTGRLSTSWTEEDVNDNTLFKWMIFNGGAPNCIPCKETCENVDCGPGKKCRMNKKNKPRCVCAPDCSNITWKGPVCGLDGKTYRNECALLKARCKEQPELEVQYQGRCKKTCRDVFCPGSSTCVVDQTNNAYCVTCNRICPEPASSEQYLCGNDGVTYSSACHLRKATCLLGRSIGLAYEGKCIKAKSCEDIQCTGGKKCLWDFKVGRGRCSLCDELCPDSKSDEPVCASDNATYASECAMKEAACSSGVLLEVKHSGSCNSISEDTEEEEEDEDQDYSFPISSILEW

[6] = target: Fibroblast growth factor 2 (Homo sapiens) (UniProt P09038); experiment: basic fibroblast growth factor binding to printed compounds – biochemical, small-molecule microarray, 635/667 nm fluorescence, primary screen (AID 1133); settings: FGF2, fluorescence 635/667, higher = more signal
Chain of Fibroblast growth factor 2 (Homo sapiens) (P09038 whole entry, looked up): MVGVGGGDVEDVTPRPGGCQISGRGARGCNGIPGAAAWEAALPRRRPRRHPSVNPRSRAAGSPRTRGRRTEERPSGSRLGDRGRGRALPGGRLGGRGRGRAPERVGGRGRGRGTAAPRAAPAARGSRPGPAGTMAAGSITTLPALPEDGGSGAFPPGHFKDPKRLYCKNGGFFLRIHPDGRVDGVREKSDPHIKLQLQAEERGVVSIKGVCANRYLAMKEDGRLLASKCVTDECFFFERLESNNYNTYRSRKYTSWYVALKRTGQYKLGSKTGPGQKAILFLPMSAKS

[7] = JC-1 mitochondrial potential readout, lung cancer cells – cell-based, A549, JC-1 fluorescence, basal, 24 h, 100 nL, profiling panel (AID 1138); settings: higher = more signal;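 note: A549 lung adenocarcinoma cells under basal conditions with no added stimulus; test concentration not given here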
[8] = test system: Lefty1; experiment: Lefty1 protein binding to printed compounds – biochemical, small-molecule microarray, 635/667 nm fluorescence, primary screen (AID 1139); settings: fluorescence 635/667, higher = more signal
[9] = test system: wheat germ agglutinin (Triticum aestivum), Alexa647-labelled; experiment: Alexa647-WGA lectin binding to printed small molecules – biochemical, small-molecule microarray, 635/667 nm fluorescence, artefact control for SMM control-protein annotation, profiling panel (AID 1140); settings: WGA-A647 binding, 635 nm fluorescence, higher = more signal;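 note: score merges 667 nm feature emission with signal to noise over triplicate slides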
[10] = target: Luciferin 4-monooxygenase (Photinus pyralis) (UniProt P08659); experiment: inhibition of purified Photinus pyralis luciferase – biochemical, luminescence, purified enzyme, 2006 set, primary screen (AID 1141); settings: purified firefly luciferase, SteadyGlo luminescence, 30 min; higher = more signal, called active from +8 up or from −8 down;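 note: cell-free assay with purified firefly luciferase at 100 ng per well in PBS; test concentration not given here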
Chain of Luciferin 4-monooxygenase (Photinus pyralis) (P08659 whole entry, looked up): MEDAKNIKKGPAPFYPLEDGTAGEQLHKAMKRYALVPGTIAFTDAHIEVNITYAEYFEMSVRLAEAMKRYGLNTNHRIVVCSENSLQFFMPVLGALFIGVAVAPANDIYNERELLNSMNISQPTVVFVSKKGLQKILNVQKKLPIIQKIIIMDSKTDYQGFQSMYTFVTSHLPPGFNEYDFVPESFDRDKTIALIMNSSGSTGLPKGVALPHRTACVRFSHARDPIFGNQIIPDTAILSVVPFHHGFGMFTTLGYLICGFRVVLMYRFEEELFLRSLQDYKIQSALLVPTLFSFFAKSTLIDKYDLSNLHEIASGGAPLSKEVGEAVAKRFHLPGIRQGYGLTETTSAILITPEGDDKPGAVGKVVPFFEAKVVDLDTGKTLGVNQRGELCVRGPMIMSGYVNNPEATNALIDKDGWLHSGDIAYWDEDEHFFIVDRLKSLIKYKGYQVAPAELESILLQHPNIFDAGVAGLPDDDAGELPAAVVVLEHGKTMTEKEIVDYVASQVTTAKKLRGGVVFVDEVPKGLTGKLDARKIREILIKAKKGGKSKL

Row | SMILES | composite z-score [1] | composite z-score [2] | composite z-score [3] | composite z-score [4] | composite z-score [5] | composite z-score [6] | z-score [7] | composite z-score [8] | composite z-score [9] | z-score [10]
1 | COC(=O)[C@@]1(Cc2ccc(F)cc2)[C@H]2c3cc(C(=O)N(C)C)n(Cc4ccc(OC)c(OC)c4)c3C[C@H]2CN1C(=O)c1ccccc1 | 0.835 | -0.267 | 1.71 | 0.661 | -0.405 | -0.346 | 0.362 | -0.614 | 0.63 | 1.22 (inactive)
2 | COC(=O)[C@H](C)NC(=O)CCC1CC(OC(=O)NCc2cccc3ccccc23)CC2(CCCC(COC(=O)NCC3CCCCC3)O2)O1 (stereo not given in full) | 0.876 | 1.22 | 0.234 | 0.986 | 0.591 | 1.4 | -0.25 | 1.09 | 0.487 | 0.925 (inactive)
3 | COC(=O)C1=C(C)N(Cc2ccccc2)[C@]23O[C@](C(=O)OC)(C(=O)N2[C@@H]1c1ccccc1)[C@H]1CCOC(=O)[C@H]13 | 0.038 | 0.192 | 0.149 | 0.628 | 0.384 | 0.52 | 0.328 | 1.41 | 0.84 | -0.431 (inactive)
4 | COCCOC(=O)N1C(=O)[C@@]2(c3cc(C#CCNC(N)=O)ccc31)[C@H](c1ccccc1OCCO)N1[C@H](c3ccccc3)[C@H](c3ccccc3)OC(=O)[C@H]1[C@@H]2C(=O)N1CCN(c2ncccn2)CC1 | 1.94 | 0.74 | 0.491 | 0.714 | 0.705 | 1.55 | -1.08 | 0.296 | 0.727 | -1.9 (inactive)
5 | CCN1C(=O)[C@H]2[C@H]3[C@H](O)[C@H](O)CC(=NO[C@@H]4O[C@H](CO)[C@@H](O)[C@H](O)[C@H]4O)[C@@H]3CC[C@H]2C1=O | -0.0636 | -1.45 | -0.41 | -2.56 | 0.477 | 0.0724 | 0.459 | 0.232 | 0.714 | -0.156 (inactive)
6 | C#CCCCON=C1C[C@@H](O)[C@@H](O)[C@@H]2[C@@H]3C(=O)N(c4cccc(Oc5ccccc5)c4)C(=O)[C@@H]3CC[C@@H]12 | -0.0428 | 1 | 0.181 | 0.945 | 0.304 | 0.224 | -0.786 | 0.481 | 0.632 | 1.02 (inactive)
7 | C=CCNC(=O)[C@H]1[C@@H]2C(=O)O[C@@H](c3ccccc3)[C@@H](c3ccccc3)N2[C@@H](c2ccc(O)cc2)[C@]12C(=O)N(C(=O)OCCOC)c1ccc(C#CC3=CCCCC3)cc12 | 0.692 | 1.22 | 0.723 | 0.892 | 0.379 | 0.248 | -0.76 | 0.484 | 0.583 | -0.54 (inactive)
8 | Cn1cccc1C(O)C1C=CC2C(=O)NC(=O)C2N1Nc1ccccn1 (stereo not given) | 0.195 | -0.789 | -0.35 | -0.0084 | 0.776 | 0.126 | -1.96 | 0.097 | 1.03 | -1.41 (inactive)
